Assay results as given in PubChem BioAssay (NCATS).
Records with an inconclusive call do not appear. The source made the active and inactive calls. The call rests on the fitted dose curve; in most records, active means well fitted curve in the direction sought with a large enough effect; inconclusive means small, poorly fitted or top-dose-only effect, or another doubt; inactive means no such curve, though single readings can be large; an effect the other way counts as inactive or inconclusive.

What was measured:
[1] = P-glycoprotein substrates identified in KB-8-5-11 adenocarcinoma cell line, qHTS therapeutic library screen (AID 1346987); further: nearly all actives have a fitted effect of over 65% in size; further: potency means the concentration at half of the fitted maximal effect
Procedure, shortened: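 KB-8-5-11: colchicine-selected sub-line of KB-3-1 over-expressing P-gp; assay medium lacked colchicine. 72 h drug exposure at 37 degree C, CellTiter-Glo.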

[2] = test system: Zika virus NS2B-NS3 protease (linked construct); assay: Primary screen NINDS Rhodamine qHTS for Zika virus inhibitors (AID 1347160); further: on the % scale 0 is the no-effect control and ±100 the full control effect; nearly all actives have a fitted effect of over 55% in size
Procedure, shortened: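 Purified linked NS2B-NS3 protease (NS2B hydrophilic domain joined to NS3 protease by flexible linker), 25 nM in 10 mM Tris-HCl pH 8.0, 0.01% Tween 20. Compounds titrated, 15 min preincubation at room temperature; 1.5 microM Rhodamine110 substrate, FITC fluorescence change over 15 min.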

[3] = Primary qHTS for inhibitors of nuclear receptor binding SET domain protein 2 (NSD2) in an isogenic RCH-ACV NSD2 p.E1099K mutant (9B) (AID 1645876); further: potency means the concentration at half of the fitted maximal effect; nearly all actives have a fitted effect of over 70% in size
[4] = Primary qHTS for inhibitors of nuclear receptor binding SET domain protein 2 (NSD2) in an RCH-ACV wild type WT cells (2C) (AID 1645877); further: potency means the concentration at half of the fitted maximal effect; nearly all actives have a fitted effect of over 70% in size
[5] = target: Luciferin 4-monooxygenase (Photinus pyralis) (UniProt P08659); assay: Primary firefly luciferase (FLuc) qHTS assay for identification of artifact compounds. (AID 1845220); settings: outcome: dose series up to 54.1 µM unless noted; further: nearly all actives have a fitted effect of over 60% in size;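 on activity change, negative = inhibition: plate controls were DMSO vehicle for no effect and no enzyme for full effect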
Procedure, shortened: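 qHTS, 15 min compound preincubation with substrate (10 uM luciferin, 10 uM ATP) at RT, then 10 nM FLuc; 5 min; luminescence; % inhibition vs no-enzyme/DMSO controls, 4-parameter Hill fit.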

[6] = Primary fluorescence-based thiol-reactive (MSTI) qHTS assay for identification of artifact compounds. (AID 1845221);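 further: thiol-reactive compounds lower the probe fluorescence signal; nearly all actives have a fitted effect of over 65% in size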
Procedure, shortened: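 MSTI probe at 4 uM final in 2% DMSO/PBS pH 7.4; compounds, 1 h at room temperature in dark. Fluorescence Ex/Em 525/598 nm, normalised to Acetyl-MSTI and MSTI, fitted to 4-parameter Hill.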

[7] = test system: Nanoluciferase (engineered Oplophorus gracilirostris luciferase); assay: Primary Nanoluciferase (NLuc) qHTS assay for identification of artifact compounds. (AID 1845222);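 further: 0% = DMSO and -100% = no enzyme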
Procedure, shortened: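 Luminescence read-out of secreted NLuc in S16 cell conditioned medium (1:55); compounds tested with 15 min RT preincubation, then Nano-Glo substrate 1:100, 5 min. % inhibition vs no-enzyme and DMSO controls, 4-parameter Hill fit.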

[8] = Primary redox qHTS assay for identification of artifact compounds. (AID 1845223);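 further: 0% = DMSO and 100% = reference compound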
Procedure, shortened: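 Amplex Red (25 uM) and HRP (250 mU/mL) in HBSS, with compounds for 15 min, then 250 uM DTT for 30 min, room temperature, dark. Fluorescence 525/598 nm read; normalized to DMSO and 10 uM DA3003; Hill fit.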

HEK293 = assay: Cytotoxic Profiling of Annotated Libraries Using Quantitative High-Throughput Screening (AID 1296008); settings: Five cell lines viability, CellTiter-Glo ATP luminescence, 48-72 h; max response: stronger effect = lower value; further: nearly all actives have a fitted effect of over 60% in size; further: potency means the concentration at half of the fitted maximal effect; on max response: on the % scale 0 is the no-effect control and ±100 the full control effect
Procedure, shortened: (§1)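 Compounds were pin-transferred onto cells and incubated 48 or 72 hr at 37 degree Celsius, 95% humidity. CellTiter-Glo was added, plates sat 10 min at room temperature, then ATP-coupled luminescence was imaged as the viability read-out.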

C33A = assay: Primary qHTS to identify gynecologic anti-cancer compounds using libraries of approved drugs and bioactive compounds (AID 1345084); settings: Gynecologic cancer cell panel viability, ATPlite luminescence, 48 h; series mostly up to 57.5 µM; further: nearly all actives have a fitted effect of over 55% in size; further: potency means the concentration at half of the fitted maximal effect
Procedure, shortened: (§2)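 Cells, 1,000 per well, plated 16 h, then exposed 48 h at 37 C to compounds. Viability by ATPlite luminescence after 15 min at room temperature.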

Hek293T = assay: as above; settings: Gynecologic cancer cell panel viability, ATPlite luminescence, 48 h, control line for the selectivity index; series mostly up to 57.5 µM
Procedure, shortened: as §2

JEG-3 = assay: as above; settings: Gynecologic cancer cell panel viability, ATPlite luminescence, 48 h; series mostly up to 57.5 µM
Procedure, shortened: as §2

OV90 = assay: as above; settings: Gynecologic cancer cell panel viability, ATPlite luminescence, 48 h; series mostly up to 57.5 µM
Procedure, shortened: as §2

PA-1 = assay: as above; settings: Gynecologic cancer cell panel viability, ATPlite luminescence, 48 h; series mostly up to 57.5 µM
Procedure, shortened: as §2

[9] = test system: Zika virus NS2B-NS3 protease (unlinked complex); assay: Primary screen GU Rhodamine qHTS for Zika virus inhibitors: Unlinked NS2B-NS3 protease assay (AID 1347159)
Procedure, shortened: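 Noncovalent NS2B hydrophilic domain–NS3 protease domain complex (25 nM) preincubated 15 min at room temperature with compounds (up to 114 microM) in 10 mM Tris-HCl pH 8.0, 0.01% Tween 20; 1.5 microM Rhodamine110 substrate added, fluorescence change over 15 min fitted to Hill equation.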

[10] = target: Calcium and integrin-binding protein 1 (Homo sapiens) (UniProt Q99828); assay: Primary qHTS for Identification of Calcium Integrin Binding Protein 1 (CIB1) Competitor (AID 1508620);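 further: GST tagged CIB1 binding a fluorescein labelled alphaIIb integrin peptide tracer; top concentration of the series differs between compounds; on the % scale 0 is the no-effect control and ±100 the full control effect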
Procedure, shortened: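 Fluorescence polarization competition: CIB1-GST (1 uM final) preincubated with compound 15 min at room temperature, then FITC-labeled alphaIIb peptide (100 nM final) added for another 15 min. Polarization read at Ex 480/Em 540.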

[11] = target: Glutathione peroxidase 1 (Homo sapiens) (UniProt P07203); assay: Primary qHTS Assay for Inhibitors of Recombinant Selenoprotein Glutathione Peroxidase 1 (GPX1) (AID 1845191); further: nearly all actives have a fitted effect of over 65% in size
Procedure, shortened: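 Recombinant GPX1 (10 nM final) was preincubated with compound for 30 min at room temperature, then reacted with 1 mM GSH, 0.5 mM CHP, 0.5 mM NADPH and 100 nM glutathione reductase; NADPH fluorescence (340/450 nm) was read at 0 and 15 min.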

[12] = target: Phospholipid hydroperoxide glutathione peroxidase GPX4 (Homo sapiens) (UniProt P36969); assay: Primary qHTS Assay for Inhibitors of Recombinant Selenoprotein Glutathione Peroxidase 4 (GPX4) (AID 1845192); further: nearly all actives have a fitted effect of over 65% in size
Procedure, shortened: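 GR-coupled readout: 100 nM GR, 1 mM GSH, 0.5 mM NADPH; NADPH fluorescence (ex 340/em 450 nm) read at t=0 and after 15 min RT. GPX4 200 nM, preincubated 30 min with compound; substrate 0.5 mM CHP.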

HaCat [13] = assay: Cytotoxic Profiling of Annotated Libraries Using Quantitative High-Throughput Screening (AID 1296008); settings: Five cell lines viability, CellTiter-Glo ATP luminescence, 48-72 h; max response: stronger effect = lower value; further: nearly all actives have a fitted effect of over 60% in size; further: potency means the concentration at half of the fitted maximal effect; on max response: on the % scale 0 is the no-effect control and ±100 the full control effect
Procedure, shortened: as §1

Tov-21-G = assay: Primary qHTS to identify gynecologic anti-cancer compounds using libraries of approved drugs and bioactive compounds (AID 1345084); settings: Gynecologic cancer cell panel viability, ATPlite luminescence, 48 h; series mostly up to 57.5 µM; further: nearly all actives have a fitted effect of over 55% in size; further: potency means the concentration at half of the fitted maximal effect
Procedure, shortened: as §2

[14] = target: Catechol O-methyltransferase (Homo sapiens) (UniProt P21964); assay: Confirmatory Screen for Target Class Profiling of Small Molecule Inhibitors of Methyltransferases (AID 1745852); settings: MTase-Glo luminescence, SAH detection, recombinant enzyme; measured here: COMT max response; stronger effect = lower value
[15] = target: Guanidinoacetate N-methyltransferase (Homo sapiens) (UniProt Q14353); assay: as above; settings: activity change, negative = inhibition: at 57.3 µM (top of the series) unless noted
[16] = target: Nicotinamide N-methyltransferase (Homo sapiens) (UniProt P40261); assay: as above; settings: MTase-Glo luminescence, SAH detection, recombinant enzyme; measured here: NNMT max response; stronger effect = lower value
[17] = target: Phenylethanolamine N-methyltransferase (Homo sapiens) (UniProt P11086); assay: as above; settings: MTase-Glo luminescence, SAH detection, recombinant enzyme; measured here: PNMT max response; stronger effect = lower value
KB-3-1 = assay: Cytotoxic Profiling of Annotated Libraries Using Quantitative High-Throughput Screening (AID 1296008); settings: Five cell lines viability, CellTiter-Glo ATP luminescence, 48-72 h; max response: stronger effect = lower value; further: nearly all actives have a fitted effect of over 60% in size; further: potency means the concentration at half of the fitted maximal effect; on max response: on the % scale 0 is the no-effect control and ±100 the full control effect
Procedure, shortened: as §1

HACAT [18] = assay: qHTS assay to identify novel small-molecules to repurpose for Merkel cell carcinoma treatment (AID 1296009); settings: MCC and control cell lines, CellTiter-Glo viability, 72 h; at 44.8 µM (top of the series) unless noted; further: nearly all actives have a fitted effect of over 60% in size
Procedure, shortened: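 Cells exposed to NPC (8-point) and MIPE (11-point) compound dilutions for 72 hr at 37 degree celsius; viability read by CellTiter-Glo luminescence, normalized to no-cell and DMSO in-plate controls.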

CAOV3 = assay: Primary qHTS to identify gynecologic anti-cancer compounds using libraries of approved drugs and bioactive compounds (AID 1345084); settings: Gynecologic cancer cell panel viability, ATPlite luminescence, 48 h; series mostly up to 57.5 µM; further: nearly all actives have a fitted effect of over 55% in size; further: potency means the concentration at half of the fitted maximal effect
Procedure, shortened: as §2

NIH3T3 = assay: Cytotoxic Profiling of Annotated Libraries Using Quantitative High-Throughput Screening (AID 1296008); settings: Five cell lines viability, CellTiter-Glo ATP luminescence, 48-72 h; max response: stronger effect = lower value; further: nearly all actives have a fitted effect of over 60% in size; further: potency means the concentration at half of the fitted maximal effect
Procedure, shortened: as §1

Es-2 = assay: Primary qHTS to identify gynecologic anti-cancer compounds using libraries of approved drugs and bioactive compounds (AID 1345084); settings: Gynecologic cancer cell panel viability, ATPlite luminescence, 48 h; series mostly up to 57.5 µM; further: nearly all actives have a fitted effect of over 55% in size; further: potency means the concentration at half of the fitted maximal effect
Procedure, shortened: as §2

HeLa = assay: as above; settings: Gynecologic cancer cell panel viability, ATPlite luminescence, 48 h; series mostly up to 57.5 µM
Procedure, shortened: as §2

SKOV3 = assay: as above; settings: Gynecologic cancer cell panel viability, ATPlite luminescence, 48 h; series mostly up to 57.5 µM
Procedure, shortened: as §2

Tov112D = assay: as above; settings: Gynecologic cancer cell panel viability, ATPlite luminescence, 48 h; series mostly up to 57.5 µM
Procedure, shortened: as §2

Sequence of Glutathione peroxidase 1 (Homo sapiens) (P07203 whole entry, looked up): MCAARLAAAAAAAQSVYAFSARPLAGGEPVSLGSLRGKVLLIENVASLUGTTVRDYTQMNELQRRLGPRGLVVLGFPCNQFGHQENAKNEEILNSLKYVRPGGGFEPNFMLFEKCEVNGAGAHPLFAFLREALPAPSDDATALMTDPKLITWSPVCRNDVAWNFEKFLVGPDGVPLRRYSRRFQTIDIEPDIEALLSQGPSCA
Sequence of Calcium and integrin-binding protein 1 (Homo sapiens) (Q99828 whole entry, looked up): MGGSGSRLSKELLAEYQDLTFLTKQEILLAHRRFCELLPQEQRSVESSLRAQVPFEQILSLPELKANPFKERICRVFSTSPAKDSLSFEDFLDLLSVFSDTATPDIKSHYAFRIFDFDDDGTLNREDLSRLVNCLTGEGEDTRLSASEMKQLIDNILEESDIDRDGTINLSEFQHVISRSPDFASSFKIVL
Sequence of Phospholipid hydroperoxide glutathione peroxidase GPX4 (Homo sapiens) (P36969 whole entry, looked up): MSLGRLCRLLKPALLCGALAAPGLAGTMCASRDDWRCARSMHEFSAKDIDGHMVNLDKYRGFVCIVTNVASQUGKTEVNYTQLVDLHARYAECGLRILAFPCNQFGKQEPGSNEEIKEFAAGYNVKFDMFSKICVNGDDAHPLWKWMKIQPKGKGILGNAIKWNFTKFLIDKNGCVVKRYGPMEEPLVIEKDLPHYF
Sequence of Catechol O-methyltransferase (Homo sapiens) (P21964 whole entry, looked up): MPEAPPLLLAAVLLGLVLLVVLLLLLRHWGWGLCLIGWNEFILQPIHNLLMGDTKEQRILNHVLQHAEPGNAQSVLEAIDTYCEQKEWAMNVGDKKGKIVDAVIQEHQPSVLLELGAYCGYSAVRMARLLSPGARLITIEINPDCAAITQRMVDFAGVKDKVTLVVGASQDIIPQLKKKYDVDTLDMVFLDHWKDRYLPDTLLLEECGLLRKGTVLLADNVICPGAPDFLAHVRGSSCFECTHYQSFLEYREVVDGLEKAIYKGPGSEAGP
Sequence of Phenylethanolamine N-methyltransferase (Homo sapiens) (P11086 whole entry, looked up): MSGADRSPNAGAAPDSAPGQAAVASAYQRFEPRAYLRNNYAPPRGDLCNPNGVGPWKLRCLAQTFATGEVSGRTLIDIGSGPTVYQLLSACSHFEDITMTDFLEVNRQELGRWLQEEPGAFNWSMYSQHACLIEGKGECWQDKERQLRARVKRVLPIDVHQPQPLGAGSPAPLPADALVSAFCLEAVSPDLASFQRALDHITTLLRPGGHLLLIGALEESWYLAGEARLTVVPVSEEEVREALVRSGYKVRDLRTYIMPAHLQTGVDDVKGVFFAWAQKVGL
Sequence of Nicotinamide N-methyltransferase (Homo sapiens) (P40261 whole entry, looked up): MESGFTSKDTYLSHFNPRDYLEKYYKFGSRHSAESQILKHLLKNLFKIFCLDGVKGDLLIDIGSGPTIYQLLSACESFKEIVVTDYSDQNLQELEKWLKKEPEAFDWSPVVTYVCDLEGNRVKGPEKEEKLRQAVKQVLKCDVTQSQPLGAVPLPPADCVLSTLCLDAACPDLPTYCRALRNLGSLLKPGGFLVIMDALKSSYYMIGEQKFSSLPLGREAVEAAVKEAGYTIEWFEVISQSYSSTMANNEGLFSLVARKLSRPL

Cc1sc2c(c1C)C(c1ccc(Cl)cc1)=NC(CC(=O)OC(C)(C)C)c1nnc(C)n1-2 (stereo unspecified)
inactive: Potency [2] | outcome [5] | Potency [6] | Potency [7] | Potency [8] | Potency (C33A) | Potency (Hek293T) | Potency (JEG-3) | Potency (OV90)
active: Potency [1] 1.16 µM | Potency [3] 0.183 µM | Potency [4] 0.129 µM | Potency (HEK293) 0.651 µM | Potency (PA-1) 2 µM

C/C=C(/C)C(=O)O[C@H]1[C@@H]2[C@H](C)C(=O)O[C@@H]2C[C@@H](C)[C@@H]2C=CC(=O)[C@]21C
active: Potency [3] 12.7 µM | Potency [4] 10.1 µM
inactive: Potency [9] | Potency [2] | Potency [10] | Potency [11] | Potency [12] | outcome [5] | Potency [6] | Potency [7] | Potency [8] | max response (HEK293) -117% | max response (HaCat [13]) -11.7% | Potency (JEG-3) | Potency (Tov-21-G)

CCOC(=O)c1ccnc2cc(C(OCCN3CCCCC3)c3ccccc3Cl)sc12 (stereo unspecified)
inactive: Potency [1] | Potency [9] | Potency [2] | Potency [10] | Potency [11] | Potency [12] | outcome [5] | Potency [6] | Potency [7] | Potency [8] | outcome (HaCat [13]) | max response (KB-3-1) 5.4% | outcome (HACAT [18]) | Potency (CAOV3)
-18.4%: activity [16]
active: Potency [3] 23 µM | Potency [4] 20.5 µM
-1.68%: activity [14]
-4.81%: activity [17]
9.58%: activity change, negative = inhibition [15]

CC(=O)O[C@H]1C(=O)[C@]2(C)C(O)C[C@H]3OC[C@@]3(OC(C)=O)[C@H]2[C@H](OC(=O)c2ccccc2)[C@]2(O)C[C@H](O)C(C)=C1C2(C)C (stereo partly specified)
inactive: Potency [1] | Potency [9] | Potency [2] | Potency [10] | Potency [11] | outcome [5] | Potency [7] | Potency [8] | max response (HaCat [13]) -29.4% | max response (NIH3T3) -3.65% | Potency (C33A) | Potency (CAOV3) | Potency (Es-2) | Potency (HeLa) | Potency (Hek293T) | Potency (JEG-3) | Potency (OV90) | Potency (PA-1) | Potency (SKOV3) | Potency (Tov-21-G) | Potency (Tov112D)
active: Potency [4] 5.41 µM
